Several values for one entry are separate records, joined by “and”; a condition that tells them apart may be missing. Equal entries are not always repeated. The source holds several records for some structures; these can differ, active in one and inactive in another. Activity calls are given as the source filed them. The call rests on the fitted dose curve; in most records, active means well fitted curve in the direction sought with a large enough effect in the signal ratio in the repeat runs (not every such curve was filed as active); inconclusive means weak or mixed curves, or effect the other way; inactive means no such curve, though single readings can be large or run the other way; the % refers to the signal ratio.

We go through 40 compounds from PubChem BioAssay (Tox21).
On the % scale 0 is the no-effect control and ±100 the full control effect; potency means the concentration at half of the fitted maximal effect.

Sequence of Estrogen receptor (Homo sapiens) (P03372 whole entry, looked up): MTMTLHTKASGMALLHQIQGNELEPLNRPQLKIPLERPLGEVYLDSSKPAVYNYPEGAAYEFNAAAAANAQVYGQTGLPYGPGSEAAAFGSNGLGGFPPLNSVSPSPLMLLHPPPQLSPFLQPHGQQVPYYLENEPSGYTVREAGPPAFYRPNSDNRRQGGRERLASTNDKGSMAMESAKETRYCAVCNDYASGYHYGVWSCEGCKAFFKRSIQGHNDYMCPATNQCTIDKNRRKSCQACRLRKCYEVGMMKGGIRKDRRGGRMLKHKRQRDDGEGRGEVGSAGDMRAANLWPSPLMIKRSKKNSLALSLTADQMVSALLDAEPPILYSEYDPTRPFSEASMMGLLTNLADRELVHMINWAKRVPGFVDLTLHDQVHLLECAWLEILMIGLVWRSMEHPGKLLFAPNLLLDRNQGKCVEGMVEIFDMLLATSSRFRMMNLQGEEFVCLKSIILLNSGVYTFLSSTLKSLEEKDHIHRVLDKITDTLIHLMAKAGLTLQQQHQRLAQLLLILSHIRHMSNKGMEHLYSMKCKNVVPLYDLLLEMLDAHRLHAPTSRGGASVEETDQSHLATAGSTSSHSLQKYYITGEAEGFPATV

The assay concerns the target Estrogen receptor (Homo sapiens) (UniProt P03372). In words: qHTS assay to identify small molecule antagonists of the estrogen receptor alpha (ER-alpha) signaling pathway (AID 743069). Conditions: HEK293 ER-alpha-UAS-bla, beta-lactamase ratio, antagonist mode; series mostly up to 69.4 µM; activity, negative = inhibition: at the top concentration. The text has this:
National Center for Advancing Translational Sciences [NCATS]
NIH Chemical Genomics Center [NCGC]
U.S. Environmental Protection Agency [EPA]
National Institutes of Environmental Health Sciences [NIEHS]
National Toxicology Program [NTP]
U.S. Food and Drug Administration [FDA]
Estrogen receptor (ER), a nuclear hormone receptor, plays an important role in development, metabolic homeostasis and reproduction. Two subtypes of ER, ER-alpha and ER-beta have similar expression patterns with some uniqueness in both types. Endocrine disrupting chemicals (EDCs) and their interactions with steroid hormone receptors like ER causes disruption of normal endocrine function. To identify the compounds that inhibit ER signaling, an ER-alpha-UAS-bla GripTiteTM cell line (Invitrogen, Carlsbad, CA, USA) containing a beta-lactamase reporter gene under the control of an Upstream Activator Sequence (UAS) stably integrated into HEK293 cells was used to screen the Tox21 10K compound library.
Tox21 Assay Protocol Summary:
ER-alpha-bla cells were cultured in assay medium containing 2% charcoal stripped FBS overnight in the culture flasks before the assay was performed. The cells were dispensed at 5,000 cells/5 uL of assay medium per well into black wall/clear-bottom 1536-well plates using a Multidrop Combi (ThermoFisher Scientific, Waltham, MA) dispenser. After the assay plates were incubated at a 37C and 5% CO2 for 4 hr, 23 nL of compounds dissolved in DMSO, positive controls or DMSO only was transferred to the assay plate by a Pintool station (Kalypsys, San Diego, CA), followed by addition of 1 uL of 17beta-estradiol in assay medium using a Flying Reagent Dispenser (Aurora Discovery, San Diego, CA). The plates were incubated at 37C and 5% CO2 for 18 hr. Then 1 uL of LiveBLAzerTM B/G FRET substrate was added using a Flying Reagent Dispenser, the plates were incubated at room temperature for 2 hours, and fluorescence intensity was measured by an Envision plate reader (PerkinElmer, Shelton, CT).
(In general: In qHTS, concentration-response curves come from the screen itself.)
Take `CCCCN(CCO)CCCC`: the “activity, negative = inhibition” value was 3.02% [at 79.1 µM] (inactive).

`O=C(Oc1ccccc1)c1ccccc1O`: the Potency result is “inactive”.

On to `CC(=O)CC(C)=O`, for which the “activity, negative = inhibition” value is 10.6% [at 79.1 µM] (inactive).

For the compound `C=C(C)C(=O)O`, the “activity, negative = inhibition” value was 11.2% [at 79.1 µM] (inactive).

Turning to `O=C(O)c1cc(Cl)cc(Cl)c1`, the “activity, negative = inhibition” value is 15.5% (inactive).

`CC(C)(c1ccccc1)c1ccc(Nc2ccc(C(C)(C)c3ccccc3)cc2)cc1`: the Potency is 61.7 µM [cytotoxic] (active).

`O=C(Nc1ccccc1SSc1ccccc1NC(=O)c1ccccc1)c1ccccc1`: the Potency entry was “inactive”.

For the compound `Cc1cc(C2(c3cc(C)c(O)cc3C)OS(=O)(=O)c3ccccc32)c(C)cc1O`, the Potency is 1.74 µM [inconclusive] (active).

Consider `CCC[C@H](N[C@@H](C)C(=O)N1[C@H](C(=O)O)C[C@@H]2CCCC[C@@H]21)C(=O)OCC`, for which the “activity, negative = inhibition” value was -14.3% (inactive).

For `O=C(O[C@@H]1Cc2c(O)cc(O)cc2O[C@@H]1c1cc(O)c(O)c(O)c1)c1cc(O)c(O)c(O)c1`, the “activity, negative = inhibition” value was -35.2% (inactive).

For the compound `C=C(C)C1CC=C(C)C(OC(C)=O)C1` (stereo not given), the Potency result was “inactive”.

As to `CCCCC/C=C/CC1CC(=O)OC1=O` (stereo not given), the “activity, negative = inhibition” value was 47% (inactive).

Consider `O=C1Nc2ccccc2C1(c1ccc(O)cc1)c1ccc(O)cc1`, for which the Potency is 49 µM [inconclusive] (active).

For `Nc1cc(Cl)c(-c2cc(Cl)c(N)cc2Cl)cc1Cl`, the Potency was 1.55 µM [inconclusive] (active) and 19.5 µM [inconclusive] (active).

Take `CC[C@@H](N)CO`: the “activity, negative = inhibition” value was 12.2% [at 79.1 µM] (inactive).

Turning to `c1cc(C(c2ccc(OCC3CO3)cc2)C(c2ccc(OCC3CO3)cc2)c2ccc(OCC3CO3)cc2)ccc1OCC1CO1` (stereo not given), the Potency result was “inactive”.

Take `CCCCCCCCCCCCCC[P+](CCCC)(CCCC)CCCC`: the Potency was 21.9 µM [cytotoxic] (active).

In the case of `COc1ccc(Cc2cnc(N)nc2N)cc1OC`, the “activity, negative = inhibition” value was 4.34% (inactive).

On to `CC1COC(=O)O1` (stereo not given), for which the “activity, negative = inhibition” value was -4.91% (inactive).

As for `Cc1ccc(-c2cc(C(F)(F)F)nn2-c2ccc(S(N)(=O)=O)cc2)cc1`, the Potency result is “inactive and 54.9 µM [inconclusive] (active)”.

Turning to `NCCCCCC(=O)O`, the “activity, negative = inhibition” value was 6.77% [at 32.6 µM] (inactive).

On to `CN1C(=O)c2ccc([N+](=O)[O-])cc2C1=O`, for which the “activity, negative = inhibition” value was 2.47% (inactive).

Consider `OCCN1CCNCC1`, for which the Potency result was “inactive”.

As to `C1COC(NC(C2CC2)C2CC2)=N1`, the “activity, negative = inhibition” value is -11% (inactive).

With `COC(=O)/C=C/c1ccccc1`, the “activity, negative = inhibition” value was -4.75% (inactive).

As for `CC(C)CCCCCCc1ccc(O)cc1`, the Potency result was “inactive”.

Consider `CCc1ccc(C(c2ccc(CC)cc2)C(Cl)Cl)cc1`, for which the Potency entry is “inactive”.

Regarding `CCCCOCCOC(=O)c1ccccc1C(=O)OCCOCCCC`, the “activity, negative = inhibition” value is 12.3% (inactive).

As for `Clc1ccc2c(c1)C(N1CCNCC1)=Nc1ccccc1O2`, the “activity, negative = inhibition” value is 14.9% (inactive).

On to `O=C(O)CP(=O)(O)O`, for which the “activity, negative = inhibition” value is 10.3% (inactive).

For `Nc1nc2ccccc2[nH]1`, the Potency result is “inactive”.

Consider `Cc1scc2c1N(C(=O)CN1CCN(C)CC1)c1ccccc1NC2=O`, for which the “activity, negative = inhibition” value was 7.83% (inactive).

Turning to `NC(N)=Nc1nc(CSCC/C(N)=N/S(N)(=O)=O)cs1`, the Potency entry was “inactive”.

Consider `O=C(OCc1ccccc1)c1ccc(O)cc1`, for which the “activity, negative = inhibition” value was -17.7% (inactive).

As to `Oc1c(Cl)cc(Cl)cc1Sc1cc(Cl)cc(Cl)c1O`, the Potency was 6.93 µM [inconclusive] (active) and 1.77 µM [inconclusive] (active).

For the compound `CC(C)(O)CCC(C)(C)O`, the “activity, negative = inhibition” value is -2.16% [at 79.1 µM] (inactive).

As to `CCCCCCCCCCCCCCCCCl`, the “activity, negative = inhibition” value is -8.71% [at 32.6 µM] (inactive).

`COC(=O)c1cccc(C(=O)OC)c1`: the Potency result was “inactive”.

Turning to `CCCCC(CC)COC(=O)CC(C(=O)OCC(CC)CCCC)S(=O)(=O)O` (stereo not given), the Potency is 21.3 µM [inhibitor] (active) and 54.9 µM [inhibitor] (active).

In the case of `c1cnc2cc3c(cc2n1)C1CNCC3C1`, the “activity, negative = inhibition” value was -15.7% [at 79.1 µM] (inactive).
